# Counter-ions that a name gives are not always drawn. The full ranking holds about 1,000 compounds; the median of “cFRET/donor change relative to DMSO, normalised to beta-lapachone positive control (supercomplex I-IV assembly)” is about 0.18, and the lowest 2% start at about -1. What follows is part of a selection rich in the lowest values, with near analogues and random picks from the rest.
# System: C2C12 (NDUFB8-AcGFP / COX8A-DsRed-Monomer FRET reporter)
# Assay: cFRET/donor change relative to DMSO, normalised to beta-lapachone positive control (supercomplex I-IV assembly) (fraction of beta-lapachone effect); higher = more respiratory supercomplex assembly
# Settings: 40 µM; 24 h
# Protocol: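 Cells were treated with 40 uM compound for 24 h and imaged on an IN Cell Analyzer 6000. Corrected FRET was divided by donor signal (cFRET/donor) and measured in two replicate experiments. The score is (mean cFRET/donor of compound - mean DMSO) / (mean beta-lapachone 40 uM - mean DMSO). Compounds flagged for prominent cell death, abnormal morphology or decreased cell number were excluded.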
row,Structure (SMILES),cFRET/donor change
1,COC(=O)C(C)(N)Cc1ccc(O)cc1 (racemic) [alpha-Methyl-DL-tyrosine methyl ester hydrochloride],0.302
2,"O=c1cc(-c2ccccc2)[nH]c2nc(Cl)ccc12 [7-Chloro-4-hydroxy-2-phenyl-1,8-naphthyridine]",-1.98
3,CCN(CC)CCCC(C)Nc1c2ccc(Cl)cc2nc2ccc(OC)cc12 (centres undefined) [Quinacrine dihydrochloride],-4.52
4,Cn1c(=O)c2nc[nH]c2n(C)c1=O [Theophylline],0.334
5,Fc1ccc2[nH]c(CN3CCN(c4ccccn4)CC3)cc2c1,0.168
6,N#CC(C#N)=C(N)/C(C#N)=C/c1ccc(O)cc1 [Tyrphostin AG 112],0.38
7,Nc1ccc(-c2nc3ccc(-c4nc5ccc(N)cc5[nH]4)cc3[nH]2)cc1,-0.494
8,Cn1c(=O)c2[nH]c(-c3ccc(S(=O)(=O)O)cc3)nc2n(C)c1=O [8-(p-Sulfophenyl)theophylline],0.086
9,Nc1cc2c(ncn2CCOCP(=O)(O)O)c(=O)[nH]1 [PMEG hydrate],0.0365
10,CC(C)(C)NC(=O)[C@@H]1CN(Cc2cccnc2)CCN1C[C@@H](O)C[C@@H](Cc1ccccc1)C(=O)N[C@H]1c2ccccc2C[C@H]1O [Indinavir sulfate salt hydrate],0.0944
11,Clc1ccc(N2CCN(Cc3cc4ccccn4n3)CC2)cc1,0.359
12,O=C(O)c1cc(=O)c2ccccc2[nH]1 [Kynurenic acid],-0.161
13,CN1[C@@H]2CC[C@H]1C[C@@H](OC(=O)C(O)c1ccccc1)C2 (mixture of isomers) [DL-Homatropine hydrobromide],0.0655
14,CN1[C@@H]2CC[C@H]1C[C@@H](OC(c1ccccc1)c1ccccc1)C2 [Benztropine mesylate],0.586
15,COc1ccc(Br)cc1S(=O)(=O)NC(=O)/C=C/c1ccccc1Cc1ccc2ccccc2c1,0.583
16,Nc1ccc(-c2ccc3ccccc3n2)cc1 [BF-170 hydrochloride],-0.429
17,O=C(O)/C=C/c1cnc[nH]1 [4-Imidazoleacrylic acid],0.18
18,CCc1cccc(N(C)C(=N)Nc2cccc3ccccc23)c1,0.203
19,O=CN(O)CCCP(=O)(O)O [Fosmidomycin sodium salt hydrate],0.0766
20,Cc1[nH]c(=O)c(C#N)cc1-c1ccc2nccn2c1 [Olprinone hydrochloride],0.211
21,CNC(=O)[C@H]1O[C@@H](n2cnc3c(NCc4ccc(N)cc4)ncnc32)[C@H](O)[C@@H]1O,0.125
22,CC1=C(C)C(=O)C(CCCCC#CCCCC#CCO)=C(C)C1=O,0.121
23,CCc1cncnc1N1CCN(Cc2nc3ccc(C(F)(F)F)cc3[nH]2)CC1,0.351
24,CCNC(=O)[C@H]1O[C@@H](n2cnc3c(N)nc(NCCc4ccc(CCC(=O)O)cc4)nc32)[C@H](O)[C@@H]1O,-0.069
25,CN(CCOc1ccc(NS(C)(=O)=O)cc1)CCc1ccc(NS(C)(=O)=O)cc1 [Dofetilide],0.532

row,Structure (SMILES),cFRET/donor change
1,N=C(N)NC(=O)c1nc(Cl)c(N)nc1N [Amiloride hydrochloride],-0.0692
2,N#CC(=C(/N)Sc1ccccc1N)/C(C#N)=C(/N)Sc1ccccc1N,1.14
3,C[C@@H](O)[C@H]1C(=O)N2C(C(=O)O)=C(SCCNC=N)C[C@H]12 [Imipenem monohydrate],0.461
4,NC(=O)C1=CN(C2OC(COP(=O)(O)OP(=O)(O)OC[C@H]3O[C@@H](n4cnc5c(N)ncnc54)C(OP(=O)(O)O)[C@H]3O)C(O)C2O)C=CC1 (some centres undefined) [NADPH tetrasodium],-0.198
5,CN(C)C(=O)[C@H](O)[C@H](Cc1ccccc1)NC(=O)c1cc2cc(Cl)ccc2[nH]1,0.332
6,CN(C)c1ccccc1CN1CCCN(Cc2ccccc2N(C)C)C1c1ccncc1,0.598
7,CC(C)[C@H](N)C(=O)OCC(CO)OCn1cnc2c(=O)[nH]c(N)nc21 (some centres undefined) [Valganciclovir hydrochloride hydrate],-0.064
8,CN(C)CCCc1cc(C(=O)Nc2ccc(-c3ccncc3)cc2)ccc1O,0.377
9,CC1=C(C(=O)O)N2C(=O)[C@@H](NC(=O)[C@H](N)c3ccccc3)[C@H]2SC1 [Cephalexin hydrate],0.038
10,COc1ccc2[nH]c([S@@+]([O-])Cc3ncc(C)c(OC)c3C)nc2c1 [Esomeprazole magnesium dihydrate],0.951
11,C=C1C(=O)O[C@H]2[C@H]1CC/C(C)=C/CC[C@@]1(C)O[C@@H]21 [Parthenolide],0.366
12,COc1ccccc1CNC1CCCNC1c1ccccc1 (centres undefined),0.266
13,Nc1ccc(CCNc2ncnc3c2ncn3C2OC(CO)C(O)C2O)cc1 (centres undefined) [N6-2-(4-Aminophenyl)ethyladenosine],0.338
14,O=C(NOCC1CC1)c1cc(Br)c(F)c(F)c1Nc1ccc(I)cc1Cl,0.176
15,COc1ccc2cccc(CCNC(C)=O)c2c1 [Agomelatine],0.0655
16,OC[C@H]1O[C@@H](n2cnc3c(N[C@H]4CCC[C@@H]4O)ncnc32)[C@H](O)[C@@H]1O,0.476
17,NC(=S)c1ccc[n+]([C@@H]2O[C@@H](COP(=O)([O-])OP(=O)(O)OC[C@H]3O[C@@H](n4cnc5c(N)ncnc54)C(OP(=O)(O)O)[C@H]3O)C(O)C2O)c1 (some centres undefined) [Thio-NADP sodium],-0.317
18,OCCN1CCN(CCCN2c3ccccc3Sc3ccc(Cl)cc32)CC1 [Perphenazine],0.48
19,OC[C@H]1O[C@H]([S-])[C@H](O)[C@@H](O)[C@@H]1O.[Au+] [Aurothioglucose],-0.0527
20,CN1Cc2sccc2C(c2ccc(O)c(O)c2)C1 (centres undefined),0.596
21,O=P(O)(O)C(O)(Cn1ccnc1)P(=O)(O)O [Zoledronic acid monohydrate],0.239
22,CC(C(O)c1ccc(O)cc1)N1CCC(Cc2ccccc2)CC1 (centres undefined) [Ifenprodil tartrate],0.529
23,CN1CCN(CCCN2c3ccccc3Sc3ccc(C(F)(F)F)cc32)CC1 [Trifluoperazine dihydrochloride],0.794
24,CCCCC1(C2CCCC2)Cc2cc(OCC(=O)O)c(Cl)c(Cl)c2C1=O (stereo in doubt) [R(+)-Butylindazone],0.322
